Data on 40 compounds can be found in PubChem BioAssay (EPA / NIEHS).

Records with an inconclusive call do not appear. Activity calls are given as the source filed them. The calls were made as follows: active = hit-call score of the fitted dose curve at least 0.9, where 1 is the maximum; inconclusive = response in the unintended direction; inactive = score below 0.9.

A word on the AC50: it is the concentration giving half of the maximal activity seen.

Read-out in the experiment: Cytochrome P450 2B6 (Homo sapiens) (UniProt P20813)
Nature of the experiment: CLD_CYP2B6_48hr: CellzDirect (CLD) Gene Expression Assay for xenobiotic metabolism (CYP2B6) at 48 hours (AID 2283699).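 Also: actives raise transcript level above DMSO so potency reflects induction.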 The procedure: CLD_48hr is a cell-based, multiplexed-readout assay that uses hepatocyte, a human liver primary cell, with measurements taken at 48 hours after chemical dosing in a 96-well plate.CLD_CYP2B6_48hr is one of 16 assay component(s) measured or calculated from the CLD_48hr assay. It is designed to make measurements of mRNA induction, a form of inducible reporter, as detected with chemiluminescence signals by Quantitative Nuclease Protection Assay (qNPA) technology.Data from the assay component CLD_CYP2B6_48hr was analyzed at the endpoint, CLD_CYP2B6_48hr, in the positive analysis fitting direction relative to DMSO as the negative control and baseline of activity. Using a type of inducible reporter, gain-of-signal activity can be used to understand changes in the reporter gene as they relate to the gene CYP2B6. Furthermore, this assay endpoint can be referred to as a primary readout. To generalize the intended target to other relatable targets, this assay endpoint is annotated to the cyp intended target family, where subfamily is xenobiotic metabolism.
Human hepatocyte cultures were treated daily for two consecutive days with fresh dosing solutions containing appropriate concentrations of the 320 ToxCast chemicals (chemical identities were blinded to CellzDirect and other ToxCast collaborators), vehicle control (0.2% DMSO), and positive control inducers as summarized in Table 1. Due to the large number of treatment groups and chemicals examined, the ToxCast chemicals were divided into two groups (spanning two independent cultures of hepatocytes from separate donor preparations (Hu778: ToxCast plates 1 and 2; Hu776: ToxCast plates 3 and 4). Each preparation of human hepatocyte cultures was treated with respective vehicle control, medium only control, set of six positive controls/reference chemicals for the five hepatic receptor pathways, and a subset of eight of the ToxCast chemicals (indoxacarb, pyrithiobac-sodium, norflurazon, cyhalofop-butyl, methomyl, thiram, acetochlor, and propiconazole). These replicate data, coupled with internal replicates designed within the blinded ToxCast chemical library, provided additional data to evaluate interindividual differences between hepatocyte preparations and their potential impact on chemical profiles.Cell morphology and integrity were evaluated using phase-contrast microscopy as an indicator of hepatocyte cell health (Tyson & Green, 1987). Cultures for each treatment group (i.e., media, vehicle [0.2% DMSO], positive control inducers [multiple concentrations], and the ToxCast chemicals [multiple concentrations]) were observed and cell morphology was assessed relative to vehicle control cultures at each harvest time point (0, 6, 24, or 48 h). […] Images were evaluated at the conclusion of the study to assess changes in cell integrity and account for the effects of chemical exposure on uncharacteristic changes in concentration-dependent gene expression profiles. The results from these determinations of apparent cytotoxicity were annotated (yes/no) alongside the corresponding qNPA data for reference.At the conclusion of each treatment period, hepatocyte cultures (96-well) were washed with 1 volume of HBSS, lysed by addition of 25 ul ArrayPlate lysis buffer (HTG, Tucson, AZ), and 70 ul/well of Denaturation Oil, denatured by incubation at 95C for 10 min, and frozen at approximately -70C until analysis by nuclease protection assay (qNPA) (Roberts et al., 2007). For qNPA analysis, cell lysates were thawed at 50C for approximately 30 min, qNPA probes were added, and samples were incubated at 95C for 10 min to begin the detection process by denaturing the target RNA, dissociating the duplexes and secondary structure hybridization. At the conclusion of the hybridization period, S1 nuclease reagent was added to each sample to digest all nonprotected nucleotides at 50C for 60-90 min. […]
For `N#Cc1c(Cl)c(Cl)c(Cl)c(C#N)c1Cl`, the AC50 is 0.962 nM (active).

As to `COC(=O)c1ccccc1S(=O)(=O)NC(=O)N(C)c1nc(C)nc(OC)n1`, the compound was classed as inactive.

`CCS(=O)(=O)c1cccnc1S(=O)(=O)NC(=O)Nc1nc(OC)cc(OC)n1`: the compound was classed as inactive.

Regarding `CC(C)N(C(=O)COc1nnc(C(F)(F)F)s1)c1ccc(F)cc1`, the AC50 was 10900 nM (active).

As to `COP(=O)(OC)OC=C(Cl)Cl`, the result was inactive.

On to `CCOC1Oc2ccc(OS(C)(=O)=O)cc2C1(C)C` (stereo not given), for which the AC50 was 1440 nM (active).

Take `Cc1cc(C)nc(NC(=O)NS(=O)(=O)c2ccccc2C(=O)OC2COC2)n1`: the outcome was inactive.

As for `CCCN(CCOc1c(Cl)cc(Cl)cc1Cl)C(=O)n1ccnc1`, the AC50 was 128 nM (active).

Turning to `O=C(O)CCCOc1ccc(Cl)cc1Cl`, the outcome was inactive.

As for `O=[N+]([O-])c1c(Cl)c(Cl)c(Cl)c(Cl)c1Cl`, the AC50 is 1900 nM (active).

With `COC(=O)c1ccccc1CS(=O)(=O)NC(=O)Nc1nc(OC)cc(OC)n1`, the compound was called inactive.

Consider `C#CCN1C(=O)COc2cc(F)c(N3C(=O)C4=C(CCCC4)C3=O)cc21`, for which the AC50 was 652 nM (active).

For `COc1nn(CSP(=S)(OC)OC)c(=O)s1`, the AC50 was 655 nM (active).

In the case of `Oc1ccc(Cl)cc1Cc1ccccc1`, the result was inactive.

With `O=S1OCC2C(CO1)C1(Cl)C(Cl)=C(Cl)C2(Cl)C1(Cl)Cl` (stereo not given), the AC50 was 980 nM (active).

Regarding `COc1cc(OC)nc(NC(=O)NS(=O)(=O)c2cc(NC=O)ccc2C(=O)N(C)C)n1`, the outcome was inactive.

For the compound `CCOc1nc(NC)nc(NC(=O)NS(=O)(=O)c2ccccc2C(=O)OC)n1`, the call was inactive.

For `CCc1ccc(C(=O)NN(C(=O)c2cc(C)cc(C)c2)C(C)(C)C)cc1`, the AC50 was 2180 nM (active).

For `CCC(C)Nc1c([N+](=O)[O-])cc(C(C)(C)C)cc1[N+](=O)[O-]` (stereo not given), the AC50 was 2440 nM (active).

With `O=C(NC(=O)c1c(F)cccc1F)Nc1ccc(OC(F)(F)C(F)OC(F)(F)F)c(Cl)c1` (stereo not given), the compound was classed as inactive.

Take `CCC(C)(NC(=O)c1cc(Cl)c(C)c(Cl)c1)C(=O)CCl` (stereo not given): the AC50 was 0.403 nM (active).

As for `Cc1[nH]c(=O)n(C(C)(C)C)c(=O)c1Cl`, the AC50 is 4850 nM (active).

As to `CCCN(CCC)c1c([N+](=O)[O-])cc(C(F)(F)F)cc1[N+](=O)[O-]`, the AC50 was 1370 nM (active).

As for `CCOCN(C(=O)CCl)c1c(C)cccc1CC`, the AC50 was 509 nM (active).

Consider `CC1(C)C(C=C(Cl)Cl)C1C(=O)OC(C#N)c1ccc(F)c(Oc2ccccc2)c1` (stereo not given), for which the AC50 is 7550 nM (active).

Turning to `CC(C)(C)C(O)C(Oc1ccc(Cl)cc1)n1cncn1` (stereo not given), the AC50 is 3180 nM (active).

For the compound `CC(C)OC(=O)Nc1cccc(Cl)c1`, the AC50 is 20000 nM (active).

As for `OCCOc1ccccc1`, the outcome was inactive.

Regarding `CC(C)(C)C(O)/C(=C\c1ccc(Cl)cc1Cl)n1cncn1` (stereo not given), the AC50 is 983 nM (active).

With `ClC1C(Cl)C(Cl)C(Cl)C(Cl)C1Cl` (stereo not given), the AC50 was 44.1 nM (active).

For `O=S(=O)(O)C(F)(F)C(F)(F)C(F)(F)C(F)(F)C(F)(F)C(F)(F)C(F)(F)C(F)(F)F`, the compound was called inactive.

`C[C@H]1[C@H](c2ccc(Cl)cc2)SC(=O)N1C(=O)NC1CCCCC1`: the AC50 was 1900 nM (active).

For `O=C(O)C(F)(F)C(F)(F)C(F)(F)C(F)(F)C(F)(F)C(F)(F)C(F)(F)F`, the compound was classed as inactive.

In the case of `CNC(=O)/C=C(\C)OP(=O)(OC)OC`, the outcome was inactive.

As for `COP(=S)(OC)Oc1ccc([N+](=O)[O-])cc1`, the AC50 is 7550 nM (active).

For the compound `O=C(Nc1ccccc1)Nc1cnns1`, the AC50 was 5630 nM (active).

Consider `O=[N+]([O-])/N=C1\NCCN1Cc1ccc(Cl)nc1`, for which the call was inactive.

As for `COP(=S)(OC)Oc1ccc(SC)c(C)c1`, the AC50 was 4480 nM (active).

As to `Clc1ccccc1-c1nnc(-c2ccccc2Cl)nn1`, the AC50 was 3080 nM (active).

For `CCC(C)(C)C(=O)OC1=C(c2ccc(Cl)cc2Cl)C(=O)OC12CCCCC2`, the call was inactive.
